Assay results reported in PubChem BioAssay (NCI).
Values joined by “and” are separate entries in the source; they are usually repeats but may differ in a detail not shown here. Identical values can stand only once. This is part of a sample that, as a whole, favours compounds with a hit. Of some 79,000 tested, about 15% had one in any assay. A number with no mark means an inactive call. Active and inactive are the calls of the source. No stated cut-off is given here; in the data, active means growth inhibition above about 70%; inactive means the rest.

Experiment: NCI Yeast Anticancer Drug Screen. Data for the mec2-1 strain (AID 157)
Settings: S. cerevisiae mec2-1 strain, at 50.0 µM (retest, dose inferred, filed as 5.0), stronger effect = higher value
Procedure, shortened: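 Each compound was tested on mec2-1 yeast, a strain altered in DNA damage repair or cell cycle control. Growth inhibition is reported relative to vehicle.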

Structure (SMILES) | growth inhibition
C#C[C@]1(OC(C)=O)CC[C@H]2[C@@H]3CCC4=CC(=O)CC[C@@H]4[C@H]3CC[C@@]21C | 15%
O=C(O)CCC/C(=N\Nc1ccccc1)C(=O)O | 99% (active)
S=c1[nH]c2ccc(Br)cc2c(=S)n1-c1ccccc1 | 5%
CCCCCCCCCCS(=O)(=O)Nc1ccc(C(=O)NN)cc1 | 48%
COC(=O)c1ccc(C)cc1CC1Cc2cc(C)ccc2C1=O (configuration not stated) | 56%
CCCCCOCC(=O)OC | 5%
COc1ccc(C2c3cc4c(cc3OC(N3CCOCC3)C2C)OCO4)c(OC)c1 (configuration not stated) | 95% (active)
COC1/C=C\OC2(C)Oc3c(C)c(O)c4c(c3C2=O)C2=NC(C)(C)N(c3ccccc3)C2=C(NC(=O)/C(C)=C\C=C\C(C)C(O)C(C)C(O)C(C)C(OC(C)=O)C1C)C4=O (configuration not stated) | 95% (active)
CSc1nc(C)c(C(=O)CCN2CCOCC2)s1 | 99% (active)
Cn1c(=S)c2[nH]c(=S)[nH]c2n(C)c1=O | 92% (active)
CC(C)CCC(C)(C)c1cc(O)ccc1O | 99% (active)
CCOC(=O)c1ccc(NC(=O)O/N=C(/Cl)CC)cc1 | 71% (active)
COC1OC(COC(=O)c2ccccc2)CC1F (configuration not stated) | -22%

Same assay, conditions: S. cerevisiae mec2-1 strain, at 50.0 µM, stronger effect = higher value

Structure (SMILES) | growth inhibition
NC1=NC2=C(CCCC2)C(c2cccs2)S1 (configuration not stated) | 32.4%
C/C(=N\NC(=S)Nc1ccc([N+](=O)[O-])cc1)c1nc2ncccc2[nH]1 | 61%
COC(=O)c1ccc(SCC(=O)c2ccc([N+](=O)[O-])o2)cc1 | 98% (active)
CCOC(=O)c1cc(C)ccc1-c1ccc(C)cc1C(=O)OCC | 67.8%
Cc1ccc(C2COc3cc(O)c(O)cc3C2)cc1 (configuration not stated) | 99.6% (active)
COc1cc(C2=NCCO2)cc(OC)c1OC | -5.5%
O=C1c2cccc3cc([N+](=O)[O-])cc(c23)C(=O)N1O | 91.3% (active)
CCOc1ccccc1C(=O)Oc1cccc(C)c1 | -9.75%
CCNc1cc(N)[n+](CC)c2n[nH]c(/N=C/c3cc(Cl)cc(Cl)c3O)c12 | 87.5% (active)
CC(=O)OC1=Cc2ccccc2C(c2ccccc2)c2ccccc21 (configuration not stated) | 9.55%
CCOC(=O)c1[nH]c(Br)c(-c2ccc(OC)c(OC)c2)c1Br | 63.5%
C#C[C@]1(OC(C)=O)CC[C@H]2[C@@H]3CCC4=CC(=O)CC[C@@H]4[C@H]3CC[C@@]21C | 88.3% (active)
O=C(O)CCC/C(=N\Nc1ccccc1)C(=O)O | 99.2% (active)
S=c1[nH]c2ccc(Br)cc2c(=S)n1-c1ccccc1 | 91.2% (active)
CCCCCCCCCCS(=O)(=O)Nc1ccc(C(=O)NN)cc1 | 71% (active)
CC(=O)OCC(OC(C)=O)C(OC(C)=O)C(OC(C)=O)C(COC(C)=O)OC(C)=O (configuration not stated) | 9.3% and -7.9% and -11.8%
COC(=O)c1ccc(C)cc1CC1Cc2cc(C)ccc2C1=O (configuration not stated) | 56.1%
CCCCCOCC(=O)OC | -11.6%
COc1ccc(C2c3cc4c(cc3OC(N3CCOCC3)C2C)OCO4)c(OC)c1 (configuration not stated) | 94.9% (active)
COC1/C=C\OC2(C)Oc3c(C)c(O)c4c(c3C2=O)C2=NC(C)(C)N(c3ccccc3)C2=C(NC(=O)/C(C)=C\C=C\C(C)C(O)C(C)C(O)C(C)C(OC(C)=O)C1C)C4=O (configuration not stated) | 53.5%
CSc1nc(C)c(C(=O)CCN2CCOCC2)s1 | 99.6% (active)
Cn1c(=S)c2[nH]c(=S)[nH]c2n(C)c1=O | 96.7% (active)
OCC(O)C(O)C(O)C(O)C(SCc1ccccc1)SCc1ccccc1 (configuration not stated) | -1.5% and -0.6% and 8.55%
CC(C)CCC(C)(C)c1cc(O)ccc1O | 99.5% (active)
CCOC(=O)c1ccc(NC(=O)O/N=C(/Cl)CC)cc1 | 78.5% (active)
COC1OC(COC(=O)c2ccccc2)CC1F (configuration not stated) | 94.8% (active)

Experiment: NCI Yeast Anticancer Drug Screen. Data for the sgs1 mgt1 strain (AID 161);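 further: 0% = growth of cultures given vehicle only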
Settings: S. cerevisiae sgs1 mgt1 strain, at 5.0 µM (retest, dose inferred, filed as 0.5), stronger effect = higher value
Procedure, shortened: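 Genetically altered yeast, compound exposure, growth inhibition relative to vehicle.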

Structure (SMILES) | growth inhibition
NC1=NC2=C(CCCC2)C(c2cccs2)S1 (configuration not stated) | 76% (active)
CCC(C)(C)NCCCCCNc1cc(OC)cc2cccnc12 | 4%
C/C(=N\NC(=S)Nc1ccc([N+](=O)[O-])cc1)c1nc2ncccc2[nH]1 | -14%
COC(=O)c1ccc(SCC(=O)c2ccc([N+](=O)[O-])o2)cc1 | 5%
CCCCCCCCCCCC(=O)OCCOP(=O)(OCC)OCC | 4%
COc1cccc2c1S(=O)(=O)C(c1ccccc1)=CC2=O | 55%
CC(C)(C)c1ccc(-n2c3nc(=O)n(-c4ccccc4C(F)(F)F)c(=O)c-3cc3ccccc32)cc1 | 10%
NC(=O)C1C(=O)c2cccc3c2C1(Br)C(Br)CCC3 (configuration not stated) | 26%
COC(=O)/C(=C/C=C(c1ccccc1)c1ccccc1)N(C(C)=O)C(C)=O | 1%
Cc1ccc(C2COc3cc(O)c(O)cc3C2)cc1 (configuration not stated) | 32%
COc1cc(C2=NCCO2)cc(OC)c1OC | -62%
CCOc1ccccc1C(=O)Oc1cccc(C)c1 | -2%
CC(=O)OC1=Cc2ccccc2C(c2ccccc2)c2ccccc21 (configuration not stated) | 2%
C#C[C@]1(OC(C)=O)CC[C@H]2[C@@H]3CCC4=CC(=O)CC[C@@H]4[C@H]3CC[C@@]21C | 2%
COc1ccc(CC2=CC(=O)C(=O)C=C2C)cc1 | 9%
S=c1[nH]c2ccc(Br)cc2c(=S)n1-c1ccccc1 | 0%
CC1(C)OC2C(COC(c3ccccc3)(c3ccccc3)c3ccccc3)OC(n3cnc4c(N)ncnc43)C2O1 (configuration not stated) | 11%
O=[N+]([O-])c1cnc(F)c(Br)c1 | 99% (active)
C=C(C#N)C(=O)OCC(CC)CC.C=C(C#N)C(=O)OCC(CC)CC.CS(C)=O.CS(C)=O.Nc1c(N=Nc2ccc(-c3ccc(N=Nc4cc(S(=O)(=O)[O-])c5ccccc5c4N)cc3)cc2)cc(S(=O)(=O)[O-])c2ccccc12.[Pt+2] | 1%
CCCCCCCCCCS(=O)(=O)Nc1ccc(C(=O)NN)cc1 | 42%
COC(=O)c1ccc(C)cc1CC1Cc2cc(C)ccc2C1=O (configuration not stated) | -31%
COc1ccc(C2c3cc4c(cc3OC(N3CCOCC3)C2C)OCO4)c(OC)c1 (configuration not stated) | 2%
C/C(=C/C(=O)N1c2ccccc2CC1c1c[nH]c2ccccc12)C(=O)O (configuration not stated) | -3%
CCc1c(-c2ccccc2)c(CN2CCCCC2)c2ccccn12 | 0%
Clc1ccc(CN2COc3c(ccc4cccnc34)C2)c(Cl)c1 | 4%
Cc1[nH]c2ccccc2c1/C=C1/CCCCCCC1=O | -11%
CCOC(=O)c1ccc(NC(=O)O/N=C(/Cl)CC)cc1 | -26%
COC1OC(COC(=O)c2ccccc2)CC1F (configuration not stated) | -12%
